Laboratory results: article PMC4552634, “A New Set of Chemical Starting Points with Plasmodium falciparum Transmission-Blocking Potential for Antimalarial Drug Discovery” (PLoS ONE, 2015)
Like-named read-outs stand apart in the source and are kept apart here. Among all 13,000 compounds or so, about 3,200 (25%) showed an effect of 50% or more. Some of the results follow.

System: P. falciparum stage V gametocytes
Design: BacTiter-Glo ATP luminescence viability of purified stage V gametocytes in 384-well plates, per cent inhibition versus DMSO
Conditions: 48 h, 5 µM, inhibitor

## Cc1nn(-c2ccc(Cl)cc2)c2[nH]c(CN3CCN(c4cccc(Cl)c4)CC3)cc(=O)c12 [TCMDC-124869]
  % Inhibition: 23.11%

## CC(=O)Nc1ccc(CN(Cc2ccc(C)cc2)Cc2cccc(Oc3ccccc3)c2)cc1 [TCMDC-140147]
  % Inhibition: 4.246%

## O=C(Nc1ccc(C(=O)N2CCN(CCN3CCN(c4cccc(C(F)(F)F)c4)CC3)CC2)cc1)c1cc(Cl)cc(Cl)c1 [TCMDC-138146]
  % Inhibition: -60.88%

## Clc1ccc2nccc(N3CCC(CN4CCC(c5c[nH]c6ccccc56)CC4)CC3)c2c1 [TCMDC-134281]
  % Inhibition: 0.1691%

## CCN(CC)CCCOC(=O)c1ccc2c(c1)-c1ccc(C(=O)OCCCN(CC)CC)c3cccc-2c13 [TCMDC-125491]
  % Inhibition: 109%

## Cn1cnnc1Sc1ccc(CN2CCOc3ccc(C4=CCCCC4)cc3C2)o1 [TCMDC-124661]
  % Inhibition: -23.49%

## COc1ccc2nccc(N3CCC(SCCNCc4ccc5c(n4)NC(=O)CS5)C3)c2n1 (stereo not shown) [TCMDC-134285]
  % Inhibition: -20.26%

## COc1ccc(CNCc2ccc(-c3cccc(-c4nc5ccccc5[nH]4)c3)cc2)cc1.O=C(O)C(F)(F)F [TCMDC-132546]
  % Inhibition: 33.45%

## Cc1c(OC(C)C)nc2ccccc2c1C(=O)N[C@H](c1cccc(F)c1)C1CC1 [TCMDC-135994]
  % Inhibition: -18.71%

## Cc1cccc2nc(-c3ccc(-c4ccc(CN5CCN(c6ccc(C#N)cn6)CC5)cc4)s3)[nH]c12.O=C(O)C(F)(F)F [TCMDC-133116]
  % Inhibition: 1.839%

## Cc1ccc(C(=O)N2CCc3cc4nccc(N5CCN6CCC[C@H]6C5)c4cc32)cc1 [TCMDC-140036]
  % Inhibition: -10.33%

## Oc1ccc(CCNCCCCCNCCCc2ccc(Cl)cc2)cc1O [TCMDC-131279]
  % Inhibition: 112.4%

## Cc1ccccc1CCNC(=O)c1ccc(N2CCN(c3ccncc3)CC2)nc1 [TCMDC-134588]
  % Inhibition: 6.86%

## O=C(NNC(=O)c1ccc(CN2CCC(c3nc4ccccc4[nH]3)CC2)cc1)Nc1ccc(Oc2ccccc2)cc1 [TCMDC-135310]
  % Inhibition: 0.2458%

## CC(C)N1CCN(C(CN2CCN(CCCOc3cccc4ccccc34)CC2)c2ccc(F)cc2)CC1 (stereo not drawn) [TCMDC-135494]
  % Inhibition: 68.95%

## Cl.OCCNc1nc(Nc2ccccc2)nc2ccccc12 [TCMDC-123749]
  % Inhibition: 91.01%

## CS(=O)(=O)c1ccc(CNCc2ccc(-c3cccc(-c4nc5cc(F)ccc5[nH]4)c3)cc2)cc1.O=C(O)C(F)(F)F [TCMDC-132904]
  % Inhibition: 15.16%

## COC(=O)/C=C/c1ccc(CC(C)NCC(O)c2cccc(C(F)(F)F)c2)cc1 (stereo not shown) [TCMDC-131503]
% Inhibition
  % Inhibition: -2.875%

## CSc1cccc(Nc2nc3ccc(S(=O)(=O)NCC(C)C)cc3n2C(C)C(C)C)c1 (stereo not shown) [TCMDC-136235]
  % Inhibition: -38.43%

## Cn1cnc(CCNC(=O)c2cccc(-c3csc(-c4nc5ccccc5[nH]4)c3)c2)c1 [TCMDC-132501]
  % Inhibition: 74.26%

## COc1cccc(-c2cccc(-c3ccc(NC(=O)c4ccc([N+](=O)[O-])o4)cc3)n2)c1 [TCMDC-124806]
  % Inhibition: 99.55%

## COc1cc2nc(NCCC(C)C)n3nc(-c4ccccc4)nc3c2cc1OC [TCMDC-124451]
  % Inhibition: -18.82%

## CO/C(=C\C=C\c1cc2cc(Cl)c(Cl)cc2[nH]1)C(=O)NCC(C)(C)CN(C)C [TCMDC-139037]
  % Inhibition: -32.83%

## O=C(Cc1cccc2ccccc12)N1CCc2cc3nccc(N4CCN5CCC[C@H]5C4)c3cc21 [TCMDC-140040]
  % Inhibition: -3.161%

## CCOc1cc(C)ccc1C1CCN(CCCCNC(=O)c2ccc(-c3ccc(C(F)(F)F)cn3)cc2)CC1 [TCMDC-138535]
  % Inhibition: 16.24%

## CCNc1cc(C)nc(Nc2ccc(NC(=O)c3ccccc3Br)cc2)n1 [TCMDC-124985]
  % Inhibition: 22.04%

## CC(NC(C)(C)C)C(O)c1ccc(Cl)c(C(F)(F)F)c1 (stereo not shown) [TCMDC-137910]
  % Inhibition: -2.927%

## Nc1cccc(-c2ccc3ccnc(N)c3c2)c1 [TCMDC-136762]
  % Inhibition: 21.07%

## O=C(NC1CCC(CN2CCC(c3c[nH]c4ccccc34)CC2)CC1)c1cnn(-c2ccccc2)c1-c1ccccc1Cl (stereo not shown) [TCMDC-140375]
  % Inhibition: 25.23%

## COc1ccc(CNCc2ccc(-c3ccc(-c4nc5cc(F)ccc5[nH]4)cc3)cc2)cc1.O=C(O)C(F)(F)F [TCMDC-132725]
  % Inhibition: -52.38%

## CC(C)c1ccc(NC(=O)c2cccc(CN3CCCN(Cc4cccc(O)c4)CC3)c2)cc1 [TCMDC-135976]
  % Inhibition: -1.635%
